Among all 5,500 compounds or so, about 2,000 (36%) were called active. Another 18% or so got no clear call; they are omitted. Rule as the data show it: active = normalized growth mostly below about 0.91 (no sharp cut-off); inconclusive = no clear call, values can overlap the other calls; inactive = mostly above about 0.92. Some of the results follow.
Experiment: chemical genetic growth profiling, strain panel (AID 1159580);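 also: tested at 20 µM; growth read once vehicle control cultures reached saturation at 30 °C; 1 = growth at the plate median or of vehicle wells; lower values mean less growth of the strain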
Conditions: growth OD
[1] = S. cerevisiae deletion strains, locus YAL013W, strain DEP1, active compounds read low
[2] = S. cerevisiae deletion strains, locus YBR229C, strain ROT2, active compounds read low
[3] = S. cerevisiae deletion strains, locus YCL061C, strain MRC1, active compounds read low
[4] = S. cerevisiae deletion strains, locus YDL101C, strain DUN1, active compounds read low
[5] = S. cerevisiae deletion strains, locus YDR150W, strain NUM1, active compounds read low
[6] = S. cerevisiae deletion strains, locus YEL061C, strain CIN8, active compounds read low
[7] = S. cerevisiae deletion strains, locus YGR078C, strain PAC10, active compounds read low
[8] = S. cerevisiae deletion strains, locus YHR030C, strain SLT2, active compounds read low
[9] = S. cerevisiae deletion strains, locus YHR087W, strain rtc3, active compounds read low
[10] = S. cerevisiae deletion strains, locus YJL187C, strain SWE1, active compounds read low
[11] = S. cerevisiae deletion strains, locus YJR043C, strain POL32, active compounds read low
[12] = S. cerevisiae deletion strains, locus YJR075W, strain HOC1, active compounds read low
[13] = S. cerevisiae deletion strains, locus YLR039C, strain RIC1, active compounds read low
[14] = S. cerevisiae deletion strains, locus YLR058C, strain SHM2 (second series), active compounds read low
[15] = S. cerevisiae deletion strains, locus YLR085C, strain ARP6, active compounds read low
[16] = S. cerevisiae deletion strains, locus YLR262C, strain YPT6, active compounds read low
[17] = S. cerevisiae deletion strains, locus YML094W, strain GIM5, active compounds read low
[18] = S. cerevisiae deletion strains, locus YMR219W, strain ESC1, active compounds read low
[19] = S. cerevisiae deletion strains, locus YMR263W, strain SAP30, active compounds read low
[20] = S. cerevisiae deletion strains, locus YNL153C, strain GIM3, active compounds read low
[21] = S. cerevisiae deletion strains, locus YNL298W, strain CLA4 (second series), active compounds read low
[22] = S. cerevisiae deletion strains, locus YNL322C, strain KRE1, active compounds read low
[23] = S. cerevisiae deletion strains, locus YNR030W, strain Alg12, active compounds read low
[24] = S. cerevisiae deletion strains, locus YOL006C, strain TOP1, active compounds read low
[25] = S. cerevisiae deletion strains, locus YPL055C, strain LGE1, active compounds read low
[26] = S. cerevisiae deletion strains, locus YPL241C, strain CIN2, active compounds read low
[27] = S. cerevisiae deletion strains, locus YPR135W, strain CTF4, active compounds read low
[28] = S. cerevisiae deletion strains, locus YNL128W, strain TEP1, active compounds read low
[29] = S. cerevisiae strains, strain wild type, active compounds read low

Measured: normalized growth

CCCn1c(=O)c(C#N)cn(-c2ccc(Cl)cc2)c1=O
inactive: [1] 1.01 | [2] 0.986 | [3] 1.01 | [4] 0.991 | [5] 1.02 | [6] 0.97 | [7] 0.996 | S. cerevisiae deletion strains, locus YGR229C, strain SMI1, active compounds read low 0.997 | [8] 0.937 | [9] 0.977 | [11] 1.02 | [12] 1.01 | [14] 0.986 | [15] 0.893 | [16] 0.821 | [17] 0.963 | [18] 0.99 | [19] 1 | [20] 1 | [21] 0.961 | [22] 0.979 | [23] 0.99 | [24] 0.924 | [25] 1.04 | [26] 0.982 | [27] 1.03
active: [10] 0.93 | [13] 0.759

CC(C)n1cc(C#N)c(=O)n(Cc2ccccc2)c1=O
inactive: [1] 0.992 | [2] 0.994 | [3] 0.991 | [4] 1.02 | [5] 0.923 | [6] 1 | [7] 0.991 | [8] 0.983 | [9] 0.989 | [10] 0.977 | [12] 0.999 | [13] 1.01 | [14] 1 | [15] 0.999 | [16] 1.04 | [17] 0.988 | [18] 1 | [19] 0.967 | [28] 0.994 | [20] 0.984 | [21] 1.05 | [22] 0.996 | [23] 1.01 | [25] 0.979 | [26] 1 | [27] 0.994 | [29] 1.01

CCOC(=O)Cn1c(=O)c(C#N)cn(C(C)C)c1=O
inactive: [1] 1.01 | [2] 1.01 | [3] 0.993 | [4] 1.02 | S. cerevisiae deletion strains, locus YDL134C, strain PPH21, active compounds read low 1.01 | [5] 1.02 | [6] 0.988 | [7] 1.01 | [8] 1.03 | [9] 1 | [10] 1 | [11] 0.998 | [12] 1.02 | [13] 1.02 | [14] 1.01 | [15] 0.976 | [16] 1.01 | [17] 1 | [18] 1.01 | [19] 1 | [28] 0.98 | [20] 1 | [21] 1.04 | [22] 1.01 | [23] 1.02 | [24] 1.03 | [25] 0.984 | [26] 1.02 | [27] 1.02 | [29] 1.01

Source: PubChem BioAssay AID1159580 (chemical genetic matrix, 2015)
